The values below come from PubChem BioAssay AID1259336 (Sattelle Laboratory, UCL Respiratory, Division of Medicine, …, 2017).

Activity calls are given as the source filed them. No stated cut-off is given here; in the data, active means log2 fold change growth below about -1.8; inactive means the rest.

This assay is described as follows: anthelmintic activity against nematode growth – whole organism, log2 fold change (AID 1259336).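 Further: growth scored by imaging after five days at 20 °C.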 The following applies: C. elegans growth, anthelmintic screen; stronger effect = lower value.
Consider `Cc1nn(C)cc1[C@H](C)Nc1nncc(-c2ccc(C(F)(F)F)cc2)n1`, for which the log2 fold change growth is 0.429 (inactive).
For the molecule `CCOc1ccccc1C(=O)Nc1cccc(-c2nc3ncccn3c2C)c1`, the log2 fold change growth is -0.256 (inactive).
In the case of `COc1cccc(CC(=O)N2CCC(n3c(C)nc4ccc(F)cc43)CC2)c1`, the log2 fold change growth is 0.116 (inactive).
`Nc1ncc(-c2cn[nH]c2)cc1-c1nc2ncc(Cl)cc2[nH]1`: the log2 fold change growth was -0.454 (inactive).
As to `CN1CCN(S(=O)(=O)c2ccc(-c3ccc4c(Nc5ccc6n[nH]nc6c5)ccnc4c3)cc2)CC1`, the log2 fold change growth was -0.667 (inactive).
In the case of `CCc1nc2ccc(Cl)cn2c1C(=O)NCc1ccc(N2CCC(c3ccc(OC(F)(F)F)cc3)CC2)cc1`, the log2 fold change growth was -0.0431 (inactive).
Consider `O=C1N(Cc2cc3ccccc3s2)C[C@H]2CN(Cc3ccccc3)CCN12`, for which the log2 fold change growth is -0.864 (inactive).
For the molecule `COc1ccc(N(CCc2cccc(C)n2)C(C)=O)cc1`, the log2 fold change growth is 0.0749 (inactive).
On to `NC(=O)c1cc(-c2ccsc2)ccc1OCCOc1ccccc1`, for which the log2 fold change growth is 0.0714 (inactive).
In the case of `COc1ccc(CN2CCOc3ccc([C@@](C)(O)CN(C)C)cc3C2)cc1C`, the log2 fold change growth is 0.162 (inactive).
For `N#CCN(CCCCN1CCN(c2ccc(F)cc2)CC1)C(=O)OCc1ccccc1`, the log2 fold change growth is 0.194 (inactive).
With `COC(=O)c1c(NC(=O)c2cc3ccccc3oc2=O)sc2c1CCN(Cc1ccccc1)C2`, the log2 fold change growth was -0.125 (inactive).
For `CC(C)(C)C(=O)N(CCCCCCN1C[C@H](O)[C@@H](O)[C@H](O)[C@H]1CO)C1CCCCCC1`, the log2 fold change growth is -0.767 (inactive).
As for `NCCC(O)C(=O)N[C@@H]1C[C@H](N)[C@@H](OC2O[C@H](CN)[C@@H](O)[C@H](O)[C@H]2O)[C@H](O)C1OC1O[C@H](CO)[C@@H](O)[C@H](N)[C@H]1O` (some centres undefined), the figure is 0.334 (inactive).
